From PubChem BioAssay (Tox21)
Inconclusive results are not listed. A call without a number means that no potency is given here. Calls of active or inactive are those of the source. The call rests on the fitted dose curve.

The molecules below were run against Thyrotropin receptor (Homo sapiens) (UniProt P16473) (assay: qHTS assay to identify small molecule antagonists of the thyroid stimulating hormone receptor (TSHR) signaling pathway (AID 1259385; further: nearly all actives have a fitted effect of over 20% in size)). Conditions: TSHR-HEK293 cAMP HTRF, TSH-stimulated antagonist mode; series mostly up to 92.4 µM.
Chain of Thyrotropin receptor (Homo sapiens) (P16473 whole entry, looked up): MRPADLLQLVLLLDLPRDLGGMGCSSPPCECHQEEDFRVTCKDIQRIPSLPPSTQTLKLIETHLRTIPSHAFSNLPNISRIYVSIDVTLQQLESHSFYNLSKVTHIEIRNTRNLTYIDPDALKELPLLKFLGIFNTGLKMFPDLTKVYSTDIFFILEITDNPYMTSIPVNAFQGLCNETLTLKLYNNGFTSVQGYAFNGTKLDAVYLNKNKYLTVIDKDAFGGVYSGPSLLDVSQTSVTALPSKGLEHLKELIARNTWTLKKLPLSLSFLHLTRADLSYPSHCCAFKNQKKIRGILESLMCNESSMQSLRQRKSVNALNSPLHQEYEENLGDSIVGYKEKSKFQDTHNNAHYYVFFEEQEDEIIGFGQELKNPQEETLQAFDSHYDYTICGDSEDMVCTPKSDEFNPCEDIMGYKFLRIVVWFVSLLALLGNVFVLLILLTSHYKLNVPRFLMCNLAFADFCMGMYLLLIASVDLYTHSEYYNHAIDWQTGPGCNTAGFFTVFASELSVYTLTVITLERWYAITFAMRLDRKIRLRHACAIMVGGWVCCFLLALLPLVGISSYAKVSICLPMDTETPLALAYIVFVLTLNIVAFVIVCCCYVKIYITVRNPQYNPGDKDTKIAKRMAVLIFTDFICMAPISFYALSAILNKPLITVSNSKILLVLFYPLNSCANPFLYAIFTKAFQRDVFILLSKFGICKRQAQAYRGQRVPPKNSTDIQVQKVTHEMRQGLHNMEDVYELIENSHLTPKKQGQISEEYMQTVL
Source text: U.S. Tox21 Program National Center for Advancing Translational Sciences [NCATS] NIH Chemical Genomics Center [NCGC] U.S. Environmental Protection Agency [EPA] National Institutes of Environmental Health Sciences [NIEHS] National Toxicology Program [NTP] U.S. Food and Drug Administration [FDA] Tox21 Assay Overview: TSHR is the receptor for thyrotropin (thyroid stimulating hormone or TSH), a member of the glycoprotein hormone family. TSH is released by the anterior pituitary gland and is the main regulator of thyroid gland growth and development. Upon binding circulating thyrotropin, a G-protein signal cascade activates adenylyl cyclase and […] cAMP concentration is increased. cAMP is a key second messenger involved extensively in cellular signal transduction pathways associated with the majority of G-protein coupled receptors (GPCRs). The activation of these GPCRs by neurotransmitters, lipids, nucleotides, peptides and hormones results in the activation or the inhibition of plasma membrane-bound adenylate cyclase through heterotrimeric G-proteins. A cell-based TSHR assay can be used to screen chemical compounds that modulate TSHR either in agonist or antagonist mode.
Tox21 Assay Protocol Summary: TSHR-Hek293 cells were dispensed at 800 cells/4uL/well in 1536-well white plates using a Multidrop dispenser. After the assay plates were incubated at a 37C/5% CO2 incubator for 18 hrs, 23 nL of compounds dissolved in DMSO, positive controls or DMSO only was transferred to the assay plate by a pin tool, followed by 1 ul medium containing Ro20-1724. For the antagonist mode screening, 1 uL of TSH was added on the top of the cell/compound mixtures to achieve a final agonist concentration of 1.5 ng/mL. After 30 min of incubation at room temperature, 2.5 ul/well of cAMP-d2 and 2.5 ul/well of anti-cAMP-cryptate were added respectively into the assay plates using a Flying Reagent Dispenser. The plates were incubated at room temperature for 1 hr. The fluorescence intensity in the plates was measured using an Envision plate reader. Each test compound was measured at 15 concentrations and in triplicates.

| SMILES | Potency | activity change, negative = inhibition |
| --- | --- | --- |
| CC(C)(C(=O)c1cccnc1)c1cccnc1 | inactive | – |
| Cc1cc(CCC(=O)OCCOCCOCCOC(=O)CCc2cc(C)c(O)c(C(C)(C)C)c2)cc(C(C)(C)C)c1O | inactive | – |
| COc1ccc(-n2nc(C(F)F)cc2-c2ccc(S(C)=O)cc2)cc1 (stereo not given) | inactive | – |
| CC(C)(C)CCCCCCOC(=O)c1ccccc1C(=O)OCCCCCCC(C)(C)C | inactive | – |
| CC(C)OC(=O)c1ccccc1C(=O)OC(C)C | inactive | – |
| O=[N+]([O-])c1ccc2ncccc2c1 | inactive | – |
| CCCCCCCCCCCCCOC(=O)CCSCCC(=O)OCCCCCCCCCCCCC | – | -0.382% [at 19 µM] (inactive) |
| CCCCCCCCCCCCCC(=O)OCC(O)CO (stereo not given) | inactive | – |
| Nc1nc2ccc(OC(F)(F)F)cc2s1 | inactive | – |
| Nc1c(Cl)cc(Cl)cc1[N+](=O)[O-] | inactive | – |
| C=C(C)C(=O)OCCC(F)(F)C(F)(F)C(F)(F)C(F)(F)C(F)(F)C(F)(F)F | inactive | – |
| Nc1nc(-c2ccc([N+](=O)[O-])cc2)cs1 | inactive | – |
| Cc1cccc(C)c1NC(=O)c1cc(S(N)(=O)=O)c(Cl)cc1O | inactive | – |
| C[C@H](CS)C(=O)N1CCC[C@H]1C(=O)O | inactive | – |
| CC1=CC[C@@]23C[C@@H]1C(C)(C)[C@@H]2CC[C@H]3C | inactive | – |
| COc1cc(OC)c2ccc(=O)oc2c1 | inactive | – |
| CCN(CC)CCNC(=O)c1cc(Cl)c(N)cc1OC | inactive | – |
| CC1=CC[C@@H]2C[C@H]1C2(C)C | – | 8.95% [at 19 µM] (inactive) |
| CCCCCCC(O)CCOC(C)=O (stereo not given) | inactive | – |
| CC(=O)OC(C)C[N+](C)(C)C (stereo not given) | inactive | – |

| SMILES | Potency | activity change, negative = inhibition |
| --- | --- | --- |
| CCN(CC)CC(=O)Nc1c(C)cccc1C(=O)OC | inactive | – |
| CC(C)c1ccc(C(=O)N=C(N)N)cc1S(C)(=O)=O | inactive | – |
| CCCCOC(=O)CCCCC(=O)OCCCC | inactive | – |
| O=C(O)CO | inactive | – |
| Nc1ccn([C@H]2CS[C@@H](CO)O2)c(=O)n1 | inactive | – |
| O=C1OC(=O)c2c(Br)c(Br)c(Br)c(Br)c21 | inactive | – |
| FC(F)(F)C(F)(F)C(F)(F)C(F)(F)CCI | inactive | – |
| CC(CCc1ccc(O)cc1)NCCc1ccc(O)c(O)c1 (stereo not given) | inactive | – |
| CCC1CCC(CCC(=O)O)C1 (stereo not given) | inactive | – |
| C/C(C=O)=C\c1ccccc1 | inactive | – |
| CCOc1ncc(F)c(=O)[nH]1 | inactive | – |
| CC(C)C1CCC(C(=O)N[C@H](Cc2ccccc2)C(=O)O)CC1 (stereo not given in full) | inactive | – |
| O=S(=O)(O)CO | inactive | – |
| O=C(O)CCCc1c[nH]c2ccccc12 | inactive | – |
| CC(C)c1ccc(C#N)cc1 | inactive | – |
| CC1C(C)(C)C2=C(C(=O)CCC2)C1(C)C (stereo not given) | inactive | – |
| CCCCCCC(O)CCCCCCCCCCC(=O)OC (stereo not given) | inactive | – |
| CCC(CO)(CO)[N+](=O)[O-] | inactive | – |
| COc1cc(NC(C)CCCN)c2ncccc2c1 (stereo not given) | inactive | – |
| COc1ccc(N)c([N+](=O)[O-])c1 | inactive | – |
